Laboratory results: PubChem BioAssay (EPA / NIEHS)
Calls of active or inactive are those of the source. Rule for the calls: active = hit-call score of the fitted dose curve at least 0.9, where 1 is the maximum; inactive = score below 0.9.

Key:
[1] = read-out: Thrombomodulin, THBD (gene 7056); experiment: BSK_CASM3C_Thrombomodulin: BioMAP Diversity Plus: CASM3C Assay for Thrombomodulin Biomarker Activity (AID 2283051); details: primary human coronary artery smooth muscle cells; actives raise or lower the signal;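 note: thrombomodulin protein level measured by ELISA 24 h after dosing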
[2] = read-out: Tissue Factor, F3 (gene 2152); experiment: BSK_CASM3C_TissueFactor: BioMAP Diversity Plus: CASM3C Assay for Tissue Factor Biomarker Activity (AID 2283052); details: primary human coronary artery smooth muscle cells; actives raise or lower the signal;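 note: cell surface tissue factor protein level read by ELISA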
[3] = read-out: Urokinase-type plasminogen activator receptor (uPAR), PLAUR (gene 5329); experiment: BSK_CASM3C_uPAR: BioMAP Diversity Plus: CASM3C Assay for Urokinase-type plasminogen activator receptor (uPAR) Biomarker Activity (AID 2283054); details: primary human coronary artery smooth muscle cells; actives raise or lower the signal;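 note: cell-surface uPAR protein level quantified by ELISA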
[4] = read-out: Vascular cell adhesion molecule 1 (VCAM1), VCAM1 (gene 7412); experiment: BSK_CASM3C_VCAM1: BioMAP Diversity Plus: CASM3C Assay for Vascular cell adhesion molecule 1 (VCAM1) Biomarker Activity (AID 2283055); details: primary human coronary artery smooth muscle cells; actives raise or lower the signal;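 note: VCAM-1 protein level quantified by ELISA on the cells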
[5] = read-out: Epidermal growth factor receptor (EGFR), EGFR (gene 1956); experiment: BSK_hDFCGF_EGFR: BioMAP Diversity Plus: hDFCGF Assay for Epidermal growth factor receptor (EGFR) Biomarker Activity (AID 2283057); details: primary human foreskin fibroblasts; actives raise or lower the signal
How it was run: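 Dosing human primary skin fibroblasts, then measuring surface EGFR by ELISA at 24 h, gives the endpoint; gains and losses relative to DMSO were fitted in both directions.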

[6] = BSK_hDFCGF_Proliferation: Cell Proliferation Assessment in the BioMAP Diversity Plus: hDFCGF Assay (AID 2283059); details: primary human foreskin fibroblasts;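 note: curves fitted for both rise and fall of signal versus DMSO baseline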
How it was run: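 Primary human foreskin fibroblasts, sub-confluent; […]; 10% TCA fix, 0.1% SRB stain, A560 total protein. Gain/loss fitted bidirectionally vs DMSO control.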

[7] = read-out: Macrophage colony-stimulating factor (MCSF), CSF1 (gene 1435); experiment: BSK_hDFCGF_MCSF: BioMAP Diversity Plus: hDFCGF Assay for Macrophage colony-stimulating factor (MCSF) Biomarker Activity (AID 2283060); details: primary human foreskin fibroblasts; actives raise or lower the signal
How it was run: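 fibroblasts (human foreskin, primary), 24 h post-dose; M-CSF by ELISA; bidirectional fit, DMSO = baseline.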

[8] = BSK_hDFCGF_SRB: Viability Assessment in the BioMAP Diversity Plus: hDFCGF Assay (AID 2283061); details: primary human foreskin fibroblasts;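 note: cells exposed to compound for 24 h before the read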
How it was run: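 SRB-based viability read on primary human skin fibroblasts at 24 h: TCA fixation, 0.1% dye, 560 nm. Gain or loss of signal is fitted against the DMSO negative control.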

[9] = read-out: TIMP metallopeptidase inhibitor 1 (TIMP1), TIMP1 (gene 7076); experiment: BSK_hDFCGF_TIMP1: BioMAP Diversity Plus: hDFCGF Assay for TIMP metallopeptidase inhibitor 1 (TIMP1) Biomarker Activity (AID 2283062); details: primary human foreskin fibroblasts; actives raise or lower the signal
How it was run: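 Bidirectional curve fitting against DMSO baseline yielded this endpoint, based on ELISA detection of TIMP-1 in primary human foreskin fibroblasts exposed to compound for 24 h.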

[10] = read-out: Monokine induced gamma interferon (MIG), CXCL9 (gene 4283); experiment: BSK_hDFCGF_MIG: BioMAP Diversity Plus: hDFCGF Assay for Monokine induced gamma interferon (MIG) Biomarker Activity (AID 2283063); details: primary human foreskin fibroblasts; actives raise or lower the signal
How it was run: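 Endpoint derived by bidirectional fitting relative to DMSO; MIG quantified via ELISA in primary human foreskin fibroblasts harvested 24 h after dosing.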

[11] = read-out: Matrix Metallopeptidase 1 (MMP1), MMP1 (gene 4312); experiment: BSK_hDFCGF_MMP1: BioMAP Diversity Plus: hDFCGF Assay for Matrix Metallopeptidase 1 (MMP1) Biomarker Activity (AID 2283064); details: primary human foreskin fibroblasts; actives raise or lower the signal
How it was run: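 ELISA read-out of MMP1 from human foreskin fibroblasts (primary skin cells), 24 h post-dose. Gain or loss of signal was fitted bidirectionally versus DMSO negative control; cytotoxicity was checked by SRB in parallel cultures.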

[12] = read-out: Vascular cell adhesion molecule 1 (VCAM1), VCAM1 (gene 7412); experiment: BSK_hDFCGF_VCAM1: BioMAP Diversity Plus: hDFCGF Assay for Vascular cell adhesion molecule 1 (VCAM1) Biomarker Activity (AID 2283065); details: primary human foreskin fibroblasts; actives raise or lower the signal
How it was run: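 Measured after 24 h chemical treatment of primary human skin fibroblasts, VCAM-1 was detected by ELISA and concentration-response analysed in both directions versus DMSO vehicle.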

[13] = read-out: Plasminogen activator inhibitor-1 (PAI1), SERPINE1 (gene 5054); experiment: BSK_hDFCGF_PAI1: BioMAP Diversity Plus: hDFCGF Assay for Plasminogen activator inhibitor-1 (PAI1) Biomarker Activity (AID 2283066); details: primary human foreskin fibroblasts; actives raise or lower the signal
How it was run: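 Fibroblasts from human foreskin were treated with test chemical. After 24 h, PAI-1 was measured by ELISA. Activity was fitted in both directions relative to DMSO.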

[14] = read-out: Intercellular Adhesion Molecule 1 (ICAM1), ICAM1 (gene 3383); experiment: BSK_KF3CT_ICAM1: BioMAP Diversity Plus: KF3CT Assay for Intercellular Adhesion Molecule 1 (ICAM1) Biomarker Activity (AID 2283067); details: primary human keratinocytes with fibroblasts; actives raise or lower the signal
How it was run: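 Bidirectional curve fitting against a DMSO baseline was applied to ICAM-1 ELISA signal from primary human skin co-cultures harvested 24 h after treatment, with SRB staining of parallel wells for overt cytotoxicity.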

[15] = read-out: Interferon-gamma inducible Protein 10 (IP10), CXCL10 (gene 3627); experiment: BSK_KF3CT_IP10: BioMAP Diversity Plus: KF3CT Assay for Interferon-gamma inducible Protein 10 (IP10) Biomarker Activity (AID 2283068); details: primary human keratinocytes with fibroblasts; actives raise or lower the signal
How it was run: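 In a primary skin co-culture of keratinocytes and fibroblasts, IP-10 is quantified by ELISA at 24 h after dosing. SRB staining of parallel wells monitors overt toxicity. Curves are fitted both directions against DMSO.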

[16] = BSK_KF3CT_SRB: Viability Assessment in the BioMAP Diversity Plus: KF3CT Assay (AID 2283069); details: primary human keratinocytes with fibroblasts;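 note: total protein by sulforhodamine B staining as a cytotoxicity measure; fitted for both signal gain and loss against DMSO baseline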
How it was run: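 SRB read-out at 560 nm (0.1% stain, TCA-fixed cells) gauges overt cytotoxicity in a human skin keratinocyte–fibroblast co-culture 24 h post-dosing. Signal change was fitted bidirectionally relative to DMSO control.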

[17] = read-out: Interleukin-1 alpha (IL1a), IL1A (gene 3552); experiment: BSK_KF3CT_IL1a: BioMAP Diversity Plus: KF3CT Assay for Interleukin-1 alpha (IL1a) Biomarker Activity (AID 2283070); details: primary human keratinocytes with fibroblasts; actives raise or lower the signal
How it was run: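 Primary skin co-culture (keratinocytes, foreskin fibroblasts), 24 h exposure; ELISA for IL-1a; bidirectional curve fit vs DMSO.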

[18] = read-out: Collagen III, COL3A1 (gene 1281); experiment: BSK_hDFCGF_CollagenIII: BioMAP Diversity Plus: hDFCGF Assay for Collagen III Biomarker Activity (AID 2283056); details: primary human foreskin fibroblasts; actives raise or lower the signal
How it was run: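 Response relative to DMSO, fitted in both directions, reflects ELISA-measured collagen III in human primary skin fibroblasts 24 h after compound addition.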

[19] = read-out: Interleukin-8 (IL8), CXCL8 (gene 3576); experiment: BSK_hDFCGF_IL8: BioMAP Diversity Plus: hDFCGF Assay for Interleukin-8 (IL8) Biomarker Activity (AID 2283058); details: primary human foreskin fibroblasts; actives raise or lower the signal
How it was run: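 Fibroblast monolayers (human foreskin, hDFCGF) received test chemical for 24 h before ELISA detection of IL-8; either increases or decreases relative to DMSO count as activity.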

Measured: AC50

O=C=NCc1cccc(CN=C=O)c1
not listed: [18] | [19]
inactive: all other assays above

NC(=O)C(F)(F)C(F)(F)C(F)(F)F
not listed: [19]
inactive: all other assays above

CC1=CC2C3C=CC(C3)C2C1C (centres undefined)
active: [6] 28.2 µM
not listed: [18]
inactive: all other assays above

OCCCCC(F)(F)C(F)(F)C(F)(F)C(F)(F)F
not listed: [18]
inactive: all other assays above

NCC(F)(F)C(F)(F)C(F)(F)C(F)(F)C(F)(F)C(F)(F)F
not listed: [19]
inactive: all other assays above
